Measured values from PubChem BioAssay (EPA / NIEHS).
Inconclusive results are not listed. Calls of active or inactive are those of the source. How the source made its calls, unless noted: active means hit-call score of the fitted dose curve at least 0.9, where 1 is the maximum; inactive means score below 0.9.

How the values were obtained:
[1] = read-out: Monocyte Chemoattractant Protein-1 (MCP1), CCL2 (gene 6347); assay: BSK_LPS_MCP1: BioMAP Diversity Plus: LPS Assay for Monocyte Chemoattractant Protein-1 (MCP1) Biomarker Activity (AID 2283081); details: primary human HUVEC with PBMC; actives raise or lower the signal
Outline: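 Secreted MCP-1 read by ELISA at 24 h post-dosing in an LPS-activated co-culture of endothelial cells with peripheral blood mononuclear cells. Fits run in both directions, DMSO as baseline; parallel SRB staining tracks overt cytotoxicity.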

[2] = BSK_LPS_PGE2: BioMAP Diversity Plus: LPS Assay for Prostaglandin E2 (PGE2) Biomarker Activity (AID 2283082); details: primary human HUVEC with PBMC; actives raise or lower the signal
Outline: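 Primary human endothelial cells and blood mononuclear cells, co-cultured with LPS, receive test chemical; PGE2 ELISA follows at 24 h, with SRB-stained parallel cultures flagging cytotoxicity.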

[3] = read-out: Macrophage colony-stimulating factor (MCSF), CSF1 (gene 1435); assay: BSK_LPS_MCSF: BioMAP Diversity Plus: LPS Assay for Macrophage colony-stimulating factor (MCSF) Biomarker Activity (AID 2283083); details: primary human HUVEC with PBMC; actives raise or lower the signal
Outline: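 Bidirectional fitting against DMSO was applied to M-CSF levels read by ELISA at 24 h post-dose. The system pairs human umbilical vein endothelium with peripheral blood mononuclear cells; parallel SRB staining tracked cytotoxicity.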

[4] = read-out: Tissue Factor, F3 (gene 2152); assay: BSK_LPS_TissueFactor: BioMAP Diversity Plus: LPS Assay for Tissue Factor Biomarker Activity (AID 2283084); details: primary human HUVEC with PBMC; actives raise or lower the signal
Outline: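 Compound was added to an endothelial cell/PBMC co-culture, and after 24 h tissue factor (CD142) was read by ELISA. Gain or loss of signal was fitted against a DMSO baseline, and parallel SRB staining (560 nm) tracked overt cytotoxicity.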

[5] = read-out: Tumor necrosis factor (Homo sapiens) (UniProt P01375); assay: BSK_LPS_TNFa: BioMAP Diversity Plus: LPS Assay for Tumour Necrosis Factor alpha (TNFa) Biomarker Activity (AID 2283085); details: primary human HUVEC with PBMC; actives raise or lower the signal
Outline: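 ELISA-based TNFa endpoint in a human endothelial–PBMC co-culture sampled 24 h post-exposure. Curves were fitted in both directions using DMSO as baseline of activity.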

[6] = read-out: Vascular cell adhesion molecule 1 (VCAM1), VCAM1 (gene 7412); assay: BSK_LPS_VCAM1: BioMAP Diversity Plus: LPS Assay for Vascular cell adhesion molecule 1 (VCAM1) Biomarker Activity (AID 2283086); details: primary human HUVEC with PBMC; actives raise or lower the signal
Outline: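 Measured by ELISA: VCAM-1 in LPS-activated HUVEC/PBMC co-cultures 24 h after treatment. Values reflect bidirectional fitting with DMSO as baseline.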

CD38, CD38 (gene 952) = assay: BSK_SAg_CD38: BioMAP Diversity Plus: SAg Assay for CD38 Biomarker Activity (AID 2283087); details: primary human HUVEC with PBMC; actives raise or lower the signal
Outline: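 Measures CD38 on a human endothelial/PBMC co-culture driven by SEB and TSST-1, 24 h after compound exposure, using ELISA with fluorescence detection; DMSO defines baseline for bidirectional curve fitting.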

CD40, CD40 (gene 958) = assay: BSK_SAg_CD40: BioMAP Diversity Plus: SAg Assay for CD40 Biomarker Activity (AID 2283088); details: primary human HUVEC with PBMC; actives raise or lower the signal
Outline: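 CD40 is measured by fluorescence ELISA in an endothelial/PBMC primary human co-culture at 24 h post-dose. Fitting is bidirectional, DMSO baseline. Parallel SRB staining (560 nm) flags cytotoxicity.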

CD69, CD69 (gene 969) = assay: BSK_SAg_CD69: BioMAP Diversity Plus: SAg Assay for CD69 Biomarker Activity (AID 2283089); details: primary human HUVEC with PBMC; actives raise or lower the signal
Outline: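 HUVEC co-cultured with PBMC were dosed with chemical, and CD69 was measured by ELISA with fluorescence read-out 24 h later. Bidirectional curve fitting used DMSO as negative control and activity baseline.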

[7] = read-out: Monocyte Chemoattractant Protein-1 (MCP1), CCL2 (gene 6347); assay: BSK_SAg_MCP1: BioMAP Diversity Plus: SAg Assay for Monocyte Chemoattractant Protein-1 (MCP1) Biomarker Activity (AID 2283090); details: primary human HUVEC with PBMC; actives raise or lower the signal
Outline: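 Values derive from bidirectional fitting of ELISA-measured MCP1 against DMSO controls. Readings were taken 24 h after dosing human vascular endothelial cells co-cultured with peripheral blood mononuclear cells under superantigen stimulation.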

[8] = read-out: E-selectin (Homo sapiens) (UniProt P16581); assay: BSK_SAg_Eselectin: BioMAP Diversity Plus: SAg Assay for Eselectin Biomarker Activity (AID 2283091); details: primary human HUVEC with PBMC; actives raise or lower the signal
Outline: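 Cell-surface E-selectin is read by ELISA at 24 h in the SAg co-culture of HUVEC and PBMC. Curves are fitted in both directions relative to DMSO. Parallel SRB total-protein staining tracks overt toxicity.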

[9] = read-out: Monokine induced gamma interferon (MIG), CXCL9 (gene 4283); assay: BSK_SAg_MIG: BioMAP Diversity Plus: SAg Assay for Monokine induced gamma interferon (MIG) Biomarker Activity (AID 2283092); details: primary human HUVEC with PBMC; actives raise or lower the signal
Outline: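 HUVEC plus human PBMC co-culture, chemicals dosed and MIG (CXCL9) quantified by ELISA at 24 h. Bidirectional curve fitting against DMSO as negative control and baseline, so both gain and loss of signal count as activity.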

[10] = BSK_SAg_PBMCCytotoxicity: PBMC Cytotoxicity Assessment in the BioMAP Diversity Plus: SAg Assay (AID 2283093); details: primary human HUVEC with PBMC;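 further: fitted both ways against DMSO so a hit may be loss or gain of signal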
Outline: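 PBMC viability by Alamar Blue reduction, fluorescence read at 546/580 nm after 6 h dye exposure. Cells were dosed 1 h before SEB plus TSST-1 activation (20 ng/mL final each), then held 90 h; endothelial/PBMC human co-culture.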

[11] = read-out: Interleukin-8 (IL8), CXCL8 (gene 3576); assay: BSK_SAg_IL8: BioMAP Diversity Plus: SAg Assay for Interleukin-8 (IL8) Biomarker Activity (AID 2283094); details: primary human HUVEC with PBMC; actives raise or lower the signal
Outline: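 Primary human endothelial cells with PBMC, exposed 24 h; IL-8 determined by ELISA, analysed bidirectionally relative to DMSO.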

[12] = BSK_SAg_SRB: Viability Assessment in the BioMAP Diversity Plus: SAg Assay (AID 2283096); details: primary human HUVEC with PBMC;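 further: cells read one day after compound addition; hits may be either gain or loss of signal compared with DMSO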
Outline: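 Compounds were added to a human vascular co-culture of umbilical vein endothelium and PBMC. After 24 h, parallel cultures were fixed with 10% TCA, stained with 0.1% sulforhodamine B and read at 560 nm. Gain or loss of signal was fitted relative to DMSO.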

[13] = target: human CYP19A1, CYP19A1 (gene 1588) (UniProt P11511); assay: NVS_ADME_hCYP19A1: NovaScreen (NVS) CYP450-related Enzyme Activity (ADME) Assay for human CYP19A1 (AID 2283098; active means hit-call score of the fitted dose curve at least 0.9, where 1 is the maximum)
Outline: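 Fluorescence intensity read-out; activity taken as signal loss relative to acetonitrile vehicle. Extracted enzyme, specific substrate, no cells, 0.5 h exposure. Duplicate single-point screen at 10 uM, then concentration–response follow-up for actives.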

[14] = BSK_SAg_Proliferation: Cell Proliferation Assessment in the BioMAP Diversity Plus: SAg Assay (AID 2283095); details: primary human HUVEC with PBMC;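 further: relative cell number as total protein by SRB absorbance in sub-confluent culture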
Outline: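 A human primary co-culture of umbilical vein endothelium and blood mononuclear cells receives compound; relative cell number is quantified at 96 h by SRB staining and 560 nm absorbance, with DMSO-referenced bidirectional curve fitting.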

[15] = target: human CYP2B6, CYP2B6 (gene 1555) (UniProt P20813); assay: NVS_ADME_hCYP2B6: NovaScreen (NVS) CYP450-related Enzyme Activity (ADME) Assay for human CYP2B6 (AID 2283101; active means hit-call score of the fitted dose curve at least 0.9, where 1 is the maximum)
Outline: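 Recombinant human CYP2B6 with fluorogenic substrate, read by fluorescence intensity 1 h after dosing. Primary screen in duplicate at 10 uM, actives followed in concentration series; signal loss relative to acetonitrile control.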

E-selectin (Homo sapiens), sequence (P16581 whole entry, looked up): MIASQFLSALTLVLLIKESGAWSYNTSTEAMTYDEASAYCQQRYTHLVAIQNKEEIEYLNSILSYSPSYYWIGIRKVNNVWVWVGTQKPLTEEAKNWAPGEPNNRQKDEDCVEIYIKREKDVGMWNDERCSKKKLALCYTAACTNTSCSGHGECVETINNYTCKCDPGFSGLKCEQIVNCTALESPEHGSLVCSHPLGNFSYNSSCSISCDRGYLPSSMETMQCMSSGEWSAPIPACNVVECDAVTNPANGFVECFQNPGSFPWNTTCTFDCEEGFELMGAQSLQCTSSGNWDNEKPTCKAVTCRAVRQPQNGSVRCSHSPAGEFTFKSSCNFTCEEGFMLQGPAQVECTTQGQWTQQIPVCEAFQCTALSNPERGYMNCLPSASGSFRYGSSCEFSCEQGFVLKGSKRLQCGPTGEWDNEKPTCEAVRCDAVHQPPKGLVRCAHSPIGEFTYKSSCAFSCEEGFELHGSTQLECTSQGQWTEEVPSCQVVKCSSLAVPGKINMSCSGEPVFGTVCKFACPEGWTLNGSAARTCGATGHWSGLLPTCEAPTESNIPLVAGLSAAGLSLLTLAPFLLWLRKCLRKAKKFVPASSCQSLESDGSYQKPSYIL
Tumor necrosis factor (Homo sapiens), sequence (P01375 whole entry, looked up): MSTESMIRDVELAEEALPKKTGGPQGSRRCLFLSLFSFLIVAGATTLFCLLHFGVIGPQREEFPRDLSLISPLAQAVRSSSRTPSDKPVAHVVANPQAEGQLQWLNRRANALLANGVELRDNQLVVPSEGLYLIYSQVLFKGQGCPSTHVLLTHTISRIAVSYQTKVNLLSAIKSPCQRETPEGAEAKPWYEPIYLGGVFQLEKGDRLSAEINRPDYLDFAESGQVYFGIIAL
human CYP19A1, CYP19A1 (gene 1588), sequence (P11511 whole entry, looked up): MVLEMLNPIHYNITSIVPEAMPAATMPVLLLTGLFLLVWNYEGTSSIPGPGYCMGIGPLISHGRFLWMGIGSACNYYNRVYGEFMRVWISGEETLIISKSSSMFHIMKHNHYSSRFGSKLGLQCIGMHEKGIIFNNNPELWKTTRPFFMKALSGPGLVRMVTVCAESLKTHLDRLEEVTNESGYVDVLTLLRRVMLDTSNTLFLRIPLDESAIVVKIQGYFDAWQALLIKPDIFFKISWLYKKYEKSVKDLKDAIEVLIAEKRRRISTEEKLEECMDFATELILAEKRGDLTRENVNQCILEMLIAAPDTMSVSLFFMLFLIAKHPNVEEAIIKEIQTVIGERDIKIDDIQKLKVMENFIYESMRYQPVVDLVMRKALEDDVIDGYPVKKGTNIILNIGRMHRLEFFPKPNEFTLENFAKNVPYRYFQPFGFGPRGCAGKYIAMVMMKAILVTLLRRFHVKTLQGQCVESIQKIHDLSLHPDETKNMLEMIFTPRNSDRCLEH
human CYP2B6, CYP2B6 (gene 1555), sequence (P20813 whole entry, looked up): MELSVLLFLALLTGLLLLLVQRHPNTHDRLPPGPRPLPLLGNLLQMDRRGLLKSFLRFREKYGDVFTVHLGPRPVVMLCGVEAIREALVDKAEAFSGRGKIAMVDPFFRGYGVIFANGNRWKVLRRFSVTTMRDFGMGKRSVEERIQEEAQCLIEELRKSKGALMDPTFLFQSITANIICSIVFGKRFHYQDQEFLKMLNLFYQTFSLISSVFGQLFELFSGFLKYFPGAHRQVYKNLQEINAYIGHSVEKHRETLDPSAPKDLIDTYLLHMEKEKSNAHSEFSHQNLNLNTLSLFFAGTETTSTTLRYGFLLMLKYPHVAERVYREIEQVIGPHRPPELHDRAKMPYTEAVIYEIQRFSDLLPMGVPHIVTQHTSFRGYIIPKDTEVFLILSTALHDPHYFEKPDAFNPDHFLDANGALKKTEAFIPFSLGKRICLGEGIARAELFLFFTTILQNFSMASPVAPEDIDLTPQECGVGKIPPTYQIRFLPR

SMILES	outcome [1]	outcome [2]	outcome [3]	outcome [4]	outcome [5]	outcome [6]	outcome (CD38, CD38 (gene 952))	outcome (CD40, CD40 (gene 958))	outcome (CD69, CD69 (gene 969))	outcome [7]	outcome [8]	outcome [9]	outcome [10]	outcome [11]	outcome [12]	outcome [13]	outcome [14]	AC50 [4]	AC50 [8]	AC50 [15]
CCCC(CCC)C(=O)O	inactive	inactive	inactive	inactive	inactive	inactive	inactive	inactive	inactive	inactive	inactive	inactive	inactive	inactive	inactive	inactive				
OCc1ccccc1	inactive	inactive	inactive	inactive	inactive	inactive	inactive	inactive	inactive	inactive	inactive	inactive	inactive		inactive		inactive			
c1ccc2c(c1)-c1cccc3c1c-2cc1ccccc13	inactive	inactive			inactive	inactive	inactive	inactive	inactive	inactive		inactive	inactive		inactive		inactive	552 nM (active)	566 nM (active)	
NC(=O)N1c2ccccc2C=Cc2ccccc21	inactive	inactive	inactive	inactive	inactive	inactive	inactive	inactive	inactive	inactive	inactive	inactive	inactive		inactive		inactive			
CC(C)CC(C)O (stereo not given)	inactive	inactive	inactive	inactive	inactive	inactive		inactive	inactive	inactive	inactive	inactive	inactive	inactive	inactive		inactive			
O=S(=O)(O)c1ccc(N=Nc2c(O)ccc3cc(S(=O)(=O)O)ccc23)cc1	inactive	inactive		inactive	inactive	inactive	inactive	inactive	inactive	inactive	inactive	inactive	inactive	inactive	inactive					
C[Si](C)(C)C(F)(F)C(F)(F)C(F)(F)F	inactive	inactive		inactive	inactive	inactive	inactive	inactive	inactive	inactive	inactive	inactive	inactive	inactive	inactive		inactive			
CCCCCCCCCC	inactive	inactive	inactive	inactive	inactive	inactive	inactive	inactive	inactive	inactive	inactive	inactive	inactive	inactive	inactive					10000 nM (active)
